# The source made the active and inactive calls.
# Assays:
# [1] = anti-His antibody binders, primary screen, artefact control for SMM control protein annotation, biochemical, small-molecule microarray, 635 nm fluorescence (AID 1128); details: anti-His Alexa647 antibody binding, higher = more signal;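 further: score merges feature fluorescence with signal-to-noise for each printed compound spot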
# [2] = test system: Human papillomavirus type 1a E7 protein (residues 1-88); experiment: HPV1a E7 small-molecule binders, primary screen, biochemical, small-molecule microarray, residues 1-88, 635 nm (AID 1129); details: small-molecule microarray binding, fluorescence 635 nm; higher = more signal
# [3] = biological target: Focal adhesion kinase 1 (Homo sapiens) (UniProt Q05397); experiment: small-molecule microarray binders of FAK, primary screen, biochemical, 635/667 nm fluorescence, BSA, DTT (AID 1130); details: PTK2 binding, 635 nm fluorescence, higher = more signal;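 further: composite of spot emission at 667 nm and signal to noise over triplicate slides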
# Sequence of Focal adhesion kinase 1 (Homo sapiens) (Q05397 whole entry, looked up): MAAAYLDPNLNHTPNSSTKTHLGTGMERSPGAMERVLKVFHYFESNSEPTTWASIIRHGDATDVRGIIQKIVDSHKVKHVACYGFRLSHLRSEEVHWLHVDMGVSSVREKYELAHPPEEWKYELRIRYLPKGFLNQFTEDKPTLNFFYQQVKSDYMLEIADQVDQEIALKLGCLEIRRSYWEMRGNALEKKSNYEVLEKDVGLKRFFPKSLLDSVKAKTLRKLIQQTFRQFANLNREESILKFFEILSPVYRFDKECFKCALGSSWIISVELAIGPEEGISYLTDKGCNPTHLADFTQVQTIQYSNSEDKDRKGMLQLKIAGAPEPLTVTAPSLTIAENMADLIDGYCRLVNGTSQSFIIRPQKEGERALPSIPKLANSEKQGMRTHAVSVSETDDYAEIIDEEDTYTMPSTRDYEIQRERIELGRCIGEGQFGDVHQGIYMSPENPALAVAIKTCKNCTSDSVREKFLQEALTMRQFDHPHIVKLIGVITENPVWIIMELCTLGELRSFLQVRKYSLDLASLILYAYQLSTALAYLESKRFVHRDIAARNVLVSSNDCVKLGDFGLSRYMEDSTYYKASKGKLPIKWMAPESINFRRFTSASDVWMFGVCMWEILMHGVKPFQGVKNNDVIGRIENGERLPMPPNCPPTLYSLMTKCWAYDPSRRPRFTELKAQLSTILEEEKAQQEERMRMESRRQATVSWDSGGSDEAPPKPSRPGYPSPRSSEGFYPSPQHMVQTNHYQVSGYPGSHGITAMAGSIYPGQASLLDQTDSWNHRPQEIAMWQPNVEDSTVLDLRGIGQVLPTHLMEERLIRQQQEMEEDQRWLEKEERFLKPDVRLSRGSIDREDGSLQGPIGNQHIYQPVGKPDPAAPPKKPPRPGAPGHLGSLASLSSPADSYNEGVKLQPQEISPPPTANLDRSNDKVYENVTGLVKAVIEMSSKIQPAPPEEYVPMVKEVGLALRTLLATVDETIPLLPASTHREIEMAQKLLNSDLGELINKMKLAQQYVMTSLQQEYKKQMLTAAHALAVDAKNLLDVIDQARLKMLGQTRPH
# [4] = test system: Fibrinogen (Alexa647-labelled); experiment: fibrinogen binders on compound microarrays, profiling panel, artefact control for SMM control-protein annotation, biochemical, small-molecule microarray, 635/667 nm fluorescence (AID 1131); details: fibrinogen-A647 binding fluorescence, higher = more signal;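 further: z-score merges 667 nm fluorescence with per-spot signal-to-noise over triplicate slides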
# [5] = biological target: Follistatin (Homo sapiens) (UniProt P19883); experiment: follistatin binders on small-molecule microarrays, primary screen, biochemical, small-molecule microarray, 635/667 nm fluorescence (AID 1132); details: FST binding, 635 nm fluorescence, higher = more signal
# Sequence of Follistatin (Homo sapiens) (P19883 whole entry, looked up): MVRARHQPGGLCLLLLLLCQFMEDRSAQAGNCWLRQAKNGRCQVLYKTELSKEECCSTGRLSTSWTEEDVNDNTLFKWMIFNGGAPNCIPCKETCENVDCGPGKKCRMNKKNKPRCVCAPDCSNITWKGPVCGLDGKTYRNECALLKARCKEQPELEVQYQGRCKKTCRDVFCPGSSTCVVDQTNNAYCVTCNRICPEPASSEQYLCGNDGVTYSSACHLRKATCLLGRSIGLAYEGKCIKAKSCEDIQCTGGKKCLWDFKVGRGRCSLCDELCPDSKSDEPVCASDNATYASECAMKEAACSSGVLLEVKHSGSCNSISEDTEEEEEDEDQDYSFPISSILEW
# [6] = biological target: Fibroblast growth factor 2 (Homo sapiens) (UniProt P09038); experiment: FGF2 binders on small-molecule microarrays, primary screen, biochemical, small-molecule microarray, 635/667 nm fluorescence (AID 1133); details: small-molecule microarray binding, FGF2, fluorescence 635/667; higher = more signal
# Sequence of Fibroblast growth factor 2 (Homo sapiens) (P09038 whole entry, looked up): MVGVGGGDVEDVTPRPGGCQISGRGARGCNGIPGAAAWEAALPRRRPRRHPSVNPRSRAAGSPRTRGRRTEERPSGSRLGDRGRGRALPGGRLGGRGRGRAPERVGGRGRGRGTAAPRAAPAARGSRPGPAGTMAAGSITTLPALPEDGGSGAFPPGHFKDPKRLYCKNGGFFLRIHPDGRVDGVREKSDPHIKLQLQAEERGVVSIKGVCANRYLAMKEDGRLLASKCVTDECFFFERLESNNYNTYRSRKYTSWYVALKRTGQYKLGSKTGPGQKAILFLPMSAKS
# [7] = mitochondrial membrane potential change in A549 cells, profiling panel, cell-based, JC-1 fluorescence, basal, 24 h, 100 nL (AID 1138); details: higher = more signal;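 further: A549 lung adenocarcinoma cells under basal conditions with no added stimulus; test concentration not given here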
# Lefty1 = Lefty1 binders on small-molecule microarrays, primary screen, biochemical, small-molecule microarray, 635/667 nm fluorescence (AID 1139); details: small-molecule microarray binding, fluorescence 635/667; higher = more signal
# [8] = test system: wheat germ agglutinin (Triticum aestivum), Alexa647-labelled; experiment: wheat germ agglutinin binders on compound microarrays, profiling panel, artefact control for SMM control-protein annotation, biochemical, small-molecule microarray, 635/667 nm fluorescence (AID 1140); details: WGA-A647 binding, 635 nm fluorescence, higher = more signal;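 further: score merges 667 nm feature emission with signal to noise over triplicate slides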
# [9] = biological target: Luciferin 4-monooxygenase (Photinus pyralis) (UniProt P08659); experiment: firefly luciferase enzyme inhibitors, primary screen, biochemical, luminescence, purified enzyme, 2006 set (AID 1141); details: SteadyGlo luminescence, 30 min, higher = more signal, called active from +8 up or from −8 down;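 further: cell-free assay with purified firefly luciferase at 100 ng per well in PBS; test concentration not given here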
# Sequence of Luciferin 4-monooxygenase (Photinus pyralis) (P08659 whole entry, looked up): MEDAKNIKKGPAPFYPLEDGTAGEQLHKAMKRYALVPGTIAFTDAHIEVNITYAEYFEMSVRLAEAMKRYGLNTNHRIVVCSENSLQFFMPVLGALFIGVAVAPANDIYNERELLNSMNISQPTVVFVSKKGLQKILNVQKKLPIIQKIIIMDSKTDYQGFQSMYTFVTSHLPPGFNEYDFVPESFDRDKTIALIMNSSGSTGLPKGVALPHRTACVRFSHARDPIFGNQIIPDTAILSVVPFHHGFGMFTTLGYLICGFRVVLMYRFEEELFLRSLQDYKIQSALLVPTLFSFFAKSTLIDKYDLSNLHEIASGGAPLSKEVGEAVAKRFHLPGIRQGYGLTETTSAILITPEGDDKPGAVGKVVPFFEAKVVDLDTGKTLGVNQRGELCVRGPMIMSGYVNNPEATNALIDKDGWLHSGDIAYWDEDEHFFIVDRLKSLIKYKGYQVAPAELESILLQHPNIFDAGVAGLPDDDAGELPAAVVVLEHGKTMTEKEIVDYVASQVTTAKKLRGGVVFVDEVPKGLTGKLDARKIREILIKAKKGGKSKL
SMILES,composite z-score [1],composite z-score [2],composite z-score [3],composite z-score [4],composite z-score [5],composite z-score [6],z-score [7],composite z-score (Lefty1),composite z-score [8],z-score [9]
COC(=O)[C@@]1(Cc2ccc(OC)cc2)[C@H]2c3cc(C(=O)N(C)C)n(Cc4ccc(C)c(F)c4F)c3C[C@H]2CN1C(=O)c1ccccc1,0.158,0.713,0.0211,0.746,-0.266,-0.869,0.0287,-0.826,0.546,2.24 (inactive)
COc1ccc(-c2ccccc2[C@@H]2N[C@H](C(=O)O)CC[C@H]2C)cc1,0.351,0.449,0.671,0.0159,0.107,0.364,-0.568,0.404,-0.361,-0.739 (inactive)
C[C@H]1COC(=O)[C@@H]2CCCN2C(=O)[C@@H](C)COC(=O)[C@@H]2CCCN2C1=O,-0.451,-0.367,0.213,-0.135,0.0429,0.1,1.05,0.308,-0.468,-0.515 (inactive)
C[C@]1(C(=O)NCc2ccccc2)c2ccccc2C(=O)N(Cc2cc(C(F)(F)F)cc(C(F)(F)F)c2)[C@H]1c1ccc(CO)cc1,-0.152,1.19,0.415,0.749,1.34,1.72,0.195,0.221,0.322,-0.543 (inactive)
COc1ccc([Si](C)(C)[C@@H]2[C@@H](CCO)O[C@]3(C(=O)N(Cc4ccccc4)c4ccccc43)[C@H]2C)cc1,1.42,0.319,0.331,-0.153,0.32,1.21,-0.234,0.32,-0.139,-0.238 (inactive)
CO[C@H]1COC(=O)[C@H](C)COC(=O)[C@H](Cc2ccccc2)NC(=O)CC=C[C@H]1C,-0.384,-1.55,0.195,-1.04,1.42,0.807,1.71,1.16,-1.5,-1.14 (inactive)
C=CCC(OC(C)=O)[C@@H]1[C@@H](N(Cc2ccc(-c3cccc(C(F)(F)F)c3)o2)C(=O)Cc2ccc(F)cc2)c2cc(OCCCO)ccc2N1C(=O)c1ccc(-c2ccccc2)cc1 (stereo not given in full),-0.656,-0.922,-0.131,-0.531,0.16,-0.246,1.74,-0.173,0.294,-0.306 (inactive)
COc1ccc([Si](C)(C)[C@@H]2[C@@H](CC(=O)N(CCO)Cc3ccccc3)O[C@]3(C(=O)N(Cc4cccc(N5CCC5=O)c4)c4ccccc43)[C@H]2C)cc1,0.863,1.1,0.545,-0.0806,1.3,1.4,-0.282,1.49,0.163,0.352 (inactive)
COc1ccc(C(O)C2C=CC3C(=O)N(C)C(=O)C3N2N2CCCCC2)cc1OCc1ccccc1 (stereo not given),1.31,1.2,0.391,0.838,0.795,-0.444,0.0785,-0.24,0.951,-0.381 (inactive)
O=C1c2ccccc2[C@](Cc2ccccc2I)(C(=O)NCc2ccccc2)[C@H](c2ccc(CO)cc2)N1Cc1ccccc1C(F)(F)F,-0.77,-0.455,-0.328,-0.373,-1.2,-1.36,1.11,-1.22,-1.12,-1.09 (inactive)
O=C1C2C=CC(C(O)Cc3ccccc3)N(Nc3ccc([N+](=O)[O-])cc3)C2C(=O)N1c1ccccc1 (stereo not given),1.46,1.01,0.331,0.405,0.252,-0.165,-0.75,-0.0551,0.245,1.36 (inactive)
C[C@@H]1NC(=O)CC=C[C@@H](C)[C@@H]2C=C[C@H](O)[C@@H](COC(=O)[C@H](C)NC(=O)CC=C[C@@H](C)[C@@H]3C=C[C@H](O)[C@@H](COC1=O)O3)O2,-0.689,-0.453,0.365,-0.917,1.29,0.859,-0.0173,1.41,-0.833,-0.595 (inactive)
Cc1ccc(N2C(=O)c3ccccc3[C@](C)(C(=O)O)[C@@H]2c2ccc(CO)cc2)nc1,-0.763,-0.914,-0.594,-0.912,-1.04,-1.12,1.08,-1.28,-0.576,-1.46 (inactive)
COc1cc2c(cc1OC)CN(C(=O)[C@H]1[C@@H]3C(=O)O[C@@H](c4ccccc4)[C@@H](c4ccccc4)N3[C@@H](c3ccccc3OCCO)[C@]13C(=O)Nc1ccc(C#CC4(O)CCCCCC4)cc13)CC2,2.85,1.21,-0.0047,0.922,1.37,1.27,-0.627,0.971,1.08,-1.02 (inactive)
Cc1ccc(S[C@]2(C(=O)O)CC(=O)N(Cc3cc(C(F)(F)F)cc(C(F)(F)F)c3)[C@@H]2c2ccc(CO)cc2I)cc1,-0.339,-0.664,0.0035,-1.56,-0.251,-0.325,-0.603,-0.89,-1.09,-1.3 (inactive)
NC(=O)NCC#Cc1ccc2c(c1)[C@]1(C(=O)N2)[C@H](c2ccccc2OCCO)N2[C@H](c3ccccc3)[C@H](c3ccccc3)OC(=O)[C@H]2[C@@H]1C(=O)N1CCN(c2ncccn2)CC1,0.997,1.19,0.695,0.814,1.08,1.03,-0.77,0.347,0.438,-0.538 (inactive)

SMILES,composite z-score [1],composite z-score [2],composite z-score [3],composite z-score [4],composite z-score [5],composite z-score [6],z-score [7],composite z-score (Lefty1),composite z-score [8],z-score [9]
CCCNC(=O)[C@@H]1c2ccccc2C(=O)N(C2CCCCC2)[C@H]1c1ccc(CO)cc1,2.26,1.22,0.798,0.958,0.927,0.915,0.888,0.443,0.795,0.311 (inactive)
NC(=O)[C@H]1[C@@H]2C(=O)O[C@@H](c3ccccc3)[C@@H](c3ccccc3)N2[C@@H](c2ccc(O)cc2)[C@]12C(=O)Nc1ccc(C#CCCO)cc12,2.14,-1.66,-0.574,-1.74,-0.458,-0.581,-1.14,-0.997,-1.4,-0.0824 (inactive)
C=CCNC(=O)[C@@H]1[C@H]2C(=O)O[C@H](c3ccccc3)[C@H](c3ccccc3)N2[C@H](c2ccc(OCCO)cc2)[C@@]12C(=O)N(C(=O)OCCOC)c1ccc(C#CC3(O)CCCCCC3)cc12,0.166,1.2,0.262,0.827,1.18,0.833,-1,0.326,1.15,-2.35 (inactive)
CCCC=C(CCC)[C@@H](NS(=O)(=O)c1ccc(-c2ccccc2)cc1)c1ccc(C(=O)OC)cc1,0.5,-0.997,-0.15,-0.285,-0.407,-0.624,-2.58,-0.707,-0.153,1.67 (inactive)
CC(=O)Nc1ccc([C@H]2[C@H](C)CC[C@H]3C(=O)N4[C@@H](CC[C@@H](C)[C@@H]4c4ccc(NC(C)=O)cc4)C(=O)N32)cc1,2.46,1.16,0.558,0.798,1.19,1.25,0.673,1.54,0.994,-0.765 (inactive)
CO[C@H]1COC(=O)[C@H](C)NC(=O)CC=C[C@@H](C)[C@H](NS(=O)(=O)c2ccc(C)cc2)COC(=O)CC=C[C@@H]1C,-0.0701,-0.64,-0.522,-1.3,1.28,0.708,0.507,1.35,-0.955,-0.217 (inactive)
CC(=O)NCCCC[C@@H]1NC(=O)[C@@H]2C[C@H](C(=O)NCCCCCNC(=O)CS)[C@H](c3ccc(O)cc3)N2C1=O,0.133,-0.265,-0.295,-0.786,1.44,0.746,1.18,1.4,-0.802,-1.88 (inactive)
[N-]=[N+]=Nc1ccccc1C[C@@]1(C(=O)N2CCOCC2)N=C(c2ccc(OCCCO)cc2)O[C@@H]1c1ccccc1N=[N+]=[N-],2.48,1.19,1.41,0.886,1.42,0.667,2.03,0.0674,1.22,-3.69 (inactive)
CC(C)[C@H]1NC(=O)[C@@]23C(=O)N[C@@H](Cc4ccccc4)C2[C@H](C)[C@@]2(C)O[C@H]2C3/C=C/C/C=C\CNC(=O)[C@H](C)NC1=O (stereo not given in full),0.661,-0.983,-0.67,-0.908,-0.412,0.862,-0.134,-0.62,-1.03,-0.0632 (inactive)
C[N+](C)(C)CCCC[C@@H]1NC(=O)[C@H]2C[C@@H](C(=O)NCc3ccc(F)cc3)[C@@H](c3cccc(OCCO)c3)N2C1=O,1.02,0.431,1.05,0.14,1.46,1.85,1.3,1.07,0.0979,-0.908 (inactive)
COc1cc2c(cc1OC)CN(C(=O)[C@@H]1[C@H]3C(=O)O[C@H](c4ccccc4)[C@H](c4ccccc4)N3[C@H](c3ccccc3OCCO)[C@@]13C(=O)Nc1ccccc13)CC2,2.5,1.22,0.702,0.833,0.666,0.465,0.447,0.0595,0.849,-1.38 (inactive)
O=C1C[C@@](C(=O)NCCN2CCOCC2)(c2ccc([N+](=O)[O-])cc2)[C@@H](c2ccc(CO)cc2)N1C1CCCCC1,0.926,0.666,-0.442,0.63,1.16,1.22,1.11,0.0031,0.43,-0.83 (inactive)
Cc1ccc(N2C(=O)c3ccccc3[C@@H](C(=O)NCc3ccccc3)[C@@H]2c2ccc(CO)cc2)nc1,-0.841,-1.26,-0.289,-1.15,1.33,0.0049,1.35,-0.114,-1.19,-0.635 (inactive)
COCCOC(=O)N1C(=O)[C@@]2(c3cc(C#CCC(C(=O)OC)C(=O)OC)ccc31)[C@H](C(=O)N1CCN(c3ncccn3)CC1)[C@H]1C(=O)O[C@H](c3ccccc3)[C@H](c3ccccc3)N1[C@@H]2c1ccc(O)cc1,1.55,1.19,0.89,0.65,0.51,0.393,1.95,0.72,1.07,-1 (inactive)
COc1cc(CO)cc(I)c1O[C@H]1C=C(C(=O)NCCO)C[C@@H](N(CC2CCCCC2)C(=O)c2cc3ccccc3oc2=O)[C@@H]1O,0.309,0.238,-0.071,1.02,0.175,1.17,0.272,0.275,0.516,-0.462 (inactive)
